Calls of active or inactive are those of the source.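 Rule for the calls: active = average half-effect concentration of 10 µM or less in every one of the four cell panels; inactive = the rest.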

This test concerns H9c2. The experiment in a line: protection of cardiomyocytes from stress damage, SAR follow-up, cell-based, panel, H9c2 and HL-1, H2O2, 2-deoxyglucose, ATP luminescence (AID 651642). Conditions: H9c2/HL-1 cardiomyocyte H2O2 oxidative damage, mean of runs, with H2O2.
As to `COc1cc(-c2cc(C(=O)NCC(=O)Nc3cccc(C(C)=O)c3)c3cccc(Cl)c3n2)cc(OC)c1OC`, the compound was classed as active.

As for `COc1cc(-c2cc(C(=O)Nc3cccc(C(=O)NCc4ccccc4)c3)c3ccccc3n2)cc(OC)c1OC`, the compound was classed as active.

With `CCOC(=O)c1cccc(NC(=O)CNC(=O)c2cc(-c3cc(OC)c(OC)c(OC)c3)nc3c(Cl)cccc23)c1`, the call was inactive.

On to `CCOC(=O)c1cccc(NC(=O)c2cc(-c3cc(OC)c(OC)c(OC)c3)nc3ccc(C)cc23)c1`, for which the result was active.

On to `COc1ccc2c(c1OC)C(=O)N1c3ccccc3C(=O)N(Cc3ccc(C)cc3C)C21` (configuration not stated), for which the compound was classed as inactive.

Regarding `CCOC(=O)c1cccc(NC(=O)CNC(=O)c2cc(-c3cc(OC)c(OC)c(OC)c3)nc3ccc(OC)cc23)c1`, the call was active.

Regarding `COc1cc(-c2cc(C(=O)Nc3cccc(C(=O)Nc4ccccc4)c3)c3ccccc3n2)cc(OC)c1OC`, the outcome was active.

Turning to `COC(=O)CNC(=O)c1cc(-c2cc(OC)c(OC)c(OC)c2)nc2ccccc12`, the compound was classed as inactive.

`COc1ccc2c(c1OC)C(=O)N1c3ccccc3C(=O)N(Cc3cccc(C)c3)C21` (configuration not stated): the compound was classed as inactive.

As for `COc1ccccc1CN1C(=O)c2ccccc2N2C(=O)c3c(ccc(OC)c3OC)C12` (configuration not stated), the outcome was inactive.

With `CCOC(=O)c1cccc(NC(=O)CNC(=O)c2cc(-c3cc(OC)c(OC)c(OC)c3)nc3ccccc23)c1`, the call was inactive.

For `CCOC(=O)c1cccc(NC(=O)c2cc(-c3cc(OC)c(OC)c(OC)c3)nc3c(Cl)cccc23)c1`, the call was inactive.

As for `COc1cc(-c2cc(C(=O)Nc3cccc(C(=O)O)c3)c3ccccc3n2)cc(OC)c1OC`, the compound was called inactive.

For `CCOC(=O)c1cccc(NC(=O)c2cc(-c3cc(OC)c(OC)c(OC)c3)nc3ccc(OC)cc23)c1`, the compound was classed as active.

With `COc1ccc2c(c1OC)C(=O)N1c3ccccc3C(=O)N(Cc3cccc(F)c3)C21` (configuration not stated), the call was inactive.

Take `CCOC(=O)c1cccc(NC(=O)c2cc(-c3cc(OC)c(OC)c(OC)c3)nc3cc(Cl)ccc23)c1`: the call was inactive.

In the case of `COc1ccc2c(c1OC)C(=O)N1c3ccccc3C(=O)N(Cc3ccncc3)C21` (configuration not stated), the call was inactive.

Take `COc1ccc2c(c1OC)C(=O)N1c3ccccc3C(=O)N(Cc3cccc(Cl)c3Cl)C21` (configuration not stated): the result was inactive.

Take `COc1cc(-c2cc(C(=O)NCC(=O)O)c3ccccc3n2)cc(OC)c1OC`: the compound was classed as inactive.

Take `COc1cc(-c2cc(C(=O)Nc3cccc(C(=O)NC4CC4)c3)c3ccccc3n2)cc(OC)c1OC`: the result was active.

As to `CCNC(=O)c1cccc(NC(=O)c2cc(-c3cc(OC)c(OC)c(OC)c3)nc3ccccc23)c1`, the compound was called active.

As for `COc1ccc2c(c1OC)C(=O)N1c3ccccc3C(=O)N(Cc3c(Cl)cccc3Cl)C21` (configuration not stated), the compound was classed as inactive.

For the compound `COc1cc(-c2cc(C(=O)Nc3cccc(C(N)=O)c3)c3ccccc3n2)cc(OC)c1OC`, the call was active.

As to `COc1cc(-c2cc(C(=O)Nc3cccc(C(C)=O)c3)c3cc(F)ccc3n2)cc(OC)c1OC`, the compound was called active.

For `COc1ccc2c(c1OC)C(=O)N1c3ccccc3C(=O)N(Cc3cccc(Br)c3)C21` (configuration not stated), the compound was classed as inactive.

For `CCOC(=O)c1cccc(NC(=O)c2cc(-c3cc(OC)c(OC)c(OC)c3)nc3ccc(F)cc23)c1`, the compound was classed as inactive.

As to `COc1cc(-c2cc(C(=O)NCC(=O)Nc3cccc(C(C)=O)c3)c3cc(C)ccc3n2)cc(OC)c1OC`, the result was inactive.

On to `COc1ccc2c(c1OC)C(=O)N1c3ccccc3C(=O)N(Cc3ccccn3)C21` (configuration not stated), for which the result was inactive.

On to `CCOC(=O)c1ccc(NC(=O)c2cc(-c3cc(OC)c(OC)c(OC)c3)nc3ccccc23)cc1`, for which the result was inactive.

Turning to `CCOC(=O)c1cccc(NC(=O)CNC(=O)c2cc(-c3cc(OC)c(OC)c(OC)c3)nc3ccc(C)cc23)c1`, the call was active.

For the compound `COc1cc(-c2cc(C(=O)Nc3cccc(C(C)=O)c3)c3cc(C)ccc3n2)cc(OC)c1OC`, the result was active.

Take `COc1ccc(NC(=O)CNC(=O)c2cc(-c3cc(OC)c(OC)c(OC)c3)nc3ccccc23)cc1`: the compound was classed as inactive.

(Values after PubChem BioAssay AID651642 (Sanford-Burnham Center for Chemical Genomics, 2012).)
